The values that follow come from PubChem BioAssay (NCI).

Test systems include DU-145 prostate; K-562 leukemia; MALME-3M melanoma; MDA-MB-231 breast; RXF 393 renal; SF-268 CNS; SF-295 CNS; SF-539 CNS; UACC-257 melanoma; M14 melanoma; HCT-15 colon; HT29 colon; SNB-75 CNS; SNB-19 CNS; U251 CNS; PC-3 prostate; SK-MEL-5 melanoma; UACC-62 melanoma; LOX IMVI melanoma; SK-MEL-28 melanoma.
Assay in all cases: NCI-60 one-dose screen, 48 h (100 = growth as untreated, 0 = no growth, -100 = all killed)
Holding throughout (details): 10 µM unless noted

The structures appear in SMILES notation. The panel holds about 83,000 compounds, 20% with a hit somewhere; the sample as a whole holds those more often.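 The test compound was applied at a single concentration to cells in 96-well plates for 48 hours, and percent growth was recorded.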 Values without a mark were called inactive. The source made the active and inactive calls. How the source made its calls: active means growth percent below 10; inactive means the rest.

In the case of `COc1ccc(C(=O)c2cc(C)c(OC)c(C)c2)cc1OC(=O)CCl`, the growth is 9.37% (active) in the experiment on DU-145 prostate; 4.66% (active) with K-562 leukemia; 63.1% with MALME-3M melanoma; 22.9% in the experiment on MDA-MB-231 breast; 37.7% in the experiment on RXF 393 renal; 27.6% with SF-268 CNS. Further, the growth in the experiment with SF-295 CNS was 11.8%; with SF-539 CNS, -26.1% (active); in the experiment with UACC-257 melanoma it was 56.8%; in the experiment with M14 melanoma, 0.344% (active); in the experiment with HCT-15 colon it was 13.1%; in the experiment on HT29 colon, 13.3%. The growth in the experiment with SNB-75 CNS was 69.8%; in the experiment on SNB-19 CNS, 30.8%; in the experiment with U251 CNS it was 6.71% (active); in the experiment with PC-3 prostate it was 25.9%; with SK-MEL-5 melanoma, -18.4% (active); with UACC-62 melanoma it was 41.8%. Moreover, the growth in the experiment on LOX IMVI melanoma was 18.9%; in the experiment with SK-MEL-28 melanoma it was 57.5%.

For the compound `CCCc1n(Cc2ccc3ccccc3c2)c2ccccc2[n+]1Cc1ccc2ccccc2c1`, the growth in the experiment with DU-145 prostate is 2.32% (active); with K-562 leukemia, -70.8% (active); in the experiment on MALME-3M melanoma it was -63% (active); in the experiment with MDA-MB-231 breast, -71.7% (active); in the experiment on RXF 393 renal, -79.3% (active); in the experiment with SF-268 CNS it was -49.7% (active). Besides, the growth was -59.8% (active) with SF-295 CNS; -34.5% (active) in the experiment on SF-539 CNS; -49.9% (active) in the experiment with UACC-257 melanoma; -72% (active) in the experiment with M14 melanoma; 4.29% (active) with HCT-15 colon; -72.2% (active) with HT29 colon. Besides, the growth was -18.2% (active) in the experiment with SNB-75 CNS; -76% (active) with SNB-19 CNS; -92.6% (active) in the experiment with U251 CNS; -22.8% (active) in the experiment with PC-3 prostate; -97.3% (active) with SK-MEL-5 melanoma; -89.2% (active) in the experiment on UACC-62 melanoma. Besides, the values for the growth in the experiment on LOX IMVI melanoma and in the experiment with SK-MEL-28 melanoma were -90.5% (active) and -53.6% (active), respectively.

On to `FC(F)(F)c1ccc(/C=N/Nc2nnc3n2N=C(c2ccc(Cl)cc2)CS3)cc1`, for which the growth in the experiment on DU-145 prostate was 53.7%; in the experiment on K-562 leukemia, 80.9%; in the experiment on MALME-3M melanoma, 16.3%; in the experiment on MDA-MB-231 breast, 56.2%; with RXF 393 renal, 3.04% (active); in the experiment on SF-268 CNS, 36.8%. Also, the growth in the experiment on SF-295 CNS was 47.6%; in the experiment on SF-539 CNS, 54.8%; with UACC-257 melanoma, 46.9%; with M14 melanoma, 74.4%; in the experiment on HCT-15 colon it was 79.9%; in the experiment on HT29 colon, 70.1%. Also, the growth in the experiment with SNB-75 CNS was -24.9% (active); in the experiment with SNB-19 CNS, 20.3%; in the experiment with U251 CNS, 60.4%; in the experiment on PC-3 prostate, 53.1%; with SK-MEL-5 melanoma, 76.4%; with UACC-62 melanoma, 55.1%. Also, the growth in the experiment with LOX IMVI melanoma is 82.8%.

Regarding `COc1ccc(NC(=O)/C=C/c2ccc(NC(=O)N3CCCC3)cc2)cn1`, the growth was 106% in the experiment with DU-145 prostate; 99.4% in the experiment with K-562 leukemia; 96.8% with MALME-3M melanoma; 97.5% with MDA-MB-231 breast; 109% in the experiment on RXF 393 renal; 101% in the experiment on SF-268 CNS. For the same compound, the growth is 99.8% in the experiment with SF-295 CNS; 97% with SF-539 CNS; 103% in the experiment on UACC-257 melanoma; 103% with M14 melanoma; 94.1% in the experiment with HCT-15 colon; 106% in the experiment on HT29 colon. Besides, the growth is 102% with SNB-75 CNS; 102% with SNB-19 CNS; 98.6% with U251 CNS; 96.5% with PC-3 prostate; 99.8% in the experiment on SK-MEL-5 melanoma; 101% in the experiment with UACC-62 melanoma. For the same compound, in the experiment with LOX IMVI melanoma, the growth was 98.4%.

As for `COc1ccc(-c2cn(-c3cccc(C(=O)/C=C/c4ccc(O)c(OC)c4)c3)c(=O)[nH]2)cc1`, the growth in the experiment with DU-145 prostate is 6.8% (active); in the experiment on K-562 leukemia it was 25.7%; in the experiment on MALME-3M melanoma, 72.5%; in the experiment on MDA-MB-231 breast, 38.9%; with RXF 393 renal, -60.9% (active); with SF-268 CNS it was 19.1%. Also, the growth is 15.2% in the experiment on SF-295 CNS; 10.5% with SF-539 CNS; 40.3% with UACC-257 melanoma; 51% with M14 melanoma; 8.88% (active) in the experiment on HCT-15 colon; -21.6% (active) with HT29 colon. Besides, the growth in the experiment with SNB-75 CNS is 1.36% (active); in the experiment on SNB-19 CNS, 67.4%; in the experiment with U251 CNS, 4.66% (active); in the experiment with PC-3 prostate, 20.2%; with SK-MEL-5 melanoma, 22.7%; with UACC-62 melanoma, 40.8%. In addition, the growth with LOX IMVI melanoma was -13.9% (active).

Consider `NC(N)=N/N=C/c1ccccc1`, for which the growth in the experiment on DU-145 prostate is 105%; with K-562 leukemia, 96.1%; in the experiment with MALME-3M melanoma, 102%; in the experiment on MDA-MB-231 breast, 92.9%; with RXF 393 renal, 101%; with SF-268 CNS, 103%. Besides, the growth was 88.3% with SF-295 CNS; 98% in the experiment on SF-539 CNS; 93.9% in the experiment on UACC-257 melanoma; 103% in the experiment with M14 melanoma; 93.1% in the experiment on HCT-15 colon; 99.8% in the experiment with HT29 colon. The growth in the experiment on SNB-75 CNS was 88.6%; in the experiment on SNB-19 CNS it was 92.5%; in the experiment on U251 CNS, 97.5%; in the experiment with PC-3 prostate it was 94.1%; in the experiment with SK-MEL-5 melanoma, 102%; with UACC-62 melanoma it was 101%. The growth in the experiment on LOX IMVI melanoma and in the experiment with SK-MEL-28 melanoma was 100% throughout.

With `O=C(Nc1ccc2[nH]c3ccccc3c2c1)c1ccccc1Cl`, the growth was 75% with DU-145 prostate; 10% (active) in the experiment on K-562 leukemia; 35.3% in the experiment on MALME-3M melanoma; 40.3% in the experiment with MDA-MB-231 breast; 26.5% with RXF 393 renal; 63% in the experiment with SF-268 CNS. In addition, the growth in the experiment on SF-295 CNS is 10.7%; in the experiment with SF-539 CNS it was 51.7%; in the experiment on UACC-257 melanoma, 83.1%; in the experiment on M14 melanoma, 26.2%; in the experiment on HCT-15 colon it was 31.7%; in the experiment on HT29 colon, 1.78% (active). Moreover, the growth in the experiment on SNB-75 CNS is 59.1%; in the experiment on SNB-19 CNS, 82.9%; in the experiment with U251 CNS it was 32.6%; in the experiment with PC-3 prostate it was 54.1%; in the experiment with SK-MEL-5 melanoma, 30.3%; in the experiment with UACC-62 melanoma, 56.4%. The growth with LOX IMVI melanoma was 33.9%; in the experiment on SK-MEL-28 melanoma, 57.8%.

Regarding `COc1ccc(C2CC(c3cccc(Nc4ccnc5cc(Cl)ccc45)c3)=NN2c2ccc(Cl)cc2)cc1` (configuration not stated), the growth in the experiment with DU-145 prostate is 79.2%; in the experiment on K-562 leukemia, 12.8%; in the experiment with MALME-3M melanoma it was 74.6%; in the experiment on MDA-MB-231 breast, 75.5%; in the experiment with RXF 393 renal it was 105%; with SF-268 CNS it was 55.1%. For the same compound, the growth is 30.7% in the experiment with SF-295 CNS; -31.5% (active) in the experiment with SF-539 CNS; 70.7% in the experiment on UACC-257 melanoma; 28.3% in the experiment with M14 melanoma; 42.5% with HCT-15 colon; 64.2% in the experiment with HT29 colon. In addition, the growth was 79.7% in the experiment with SNB-75 CNS; 94.8% with SNB-19 CNS; 65% in the experiment with U251 CNS; 60.7% with PC-3 prostate; 53.4% with SK-MEL-5 melanoma; 9.78% (active) with UACC-62 melanoma. Also, the growth is 47.4% in the experiment with LOX IMVI melanoma and 65.8% in the experiment on SK-MEL-28 melanoma.
